Screens: PubChem BioAssay, National Center for Advancing Translational Sciences (NCATS)
Nrf2 block – Nrf2 qHTS screen for inhibitors. A549 ARE-Fluc reporter, luciferase luminescence, 18-24 h. Potency, µM (doses to about 46 µM), for inactives: top-dose activity change, negative = inhibition, most hits filed as inhibitors. 360,000 compounds, 2.1% hits. AID 504444, 2011; further: potency means the concentration at half of the fitted maximal effect; on the % scale 0 is the no-effect control and ±100 the full control effect; nearly all actives have a fitted effect of over 60% in size
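In this cell-based qHTS, ARE-driven firefly luciferase in A549 cells reports Nrf2 activity; the luminescent signal after BugLite lysis is the measured value, with a prior CellTiter-Fluor read for cell health.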
Nrf2 activator – qHTS of Nrf2 Activators; AREc32 ARE-luciferase reporter (MCF7-derived line), luminescence, 24 h; 410,000 compounds, 0.31% hits; Potency, µM (titrated, usually from 46.1 µM), for inactives: top-dose activation, actives largely listed as activators; further: potency means the concentration at half of the fitted maximal effect; % of control where 0% means no effect; nearly all actives have a fitted effect of over 65% in size
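Steps: seed AREc32_Fluc cells (1000/well, 5% FBS OPTI-MEM); incubate overnight at 37 deg C; add 23 nL compound; incubate 24 hr; add Steady-Glo; hold 30 min RT; read luminescence.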
BRCA1 expr up – qHTS Assay to Identify Small Molecule Activators of BRCA1 Expression; MCF7-BRCA1-FFLuc reporter, luminescence, 48 h; response scale: scaled: vehicle 0%, 10 µM genistein 100%; 380,000 compounds, 1.1% hits; Potency, µM (titrated, usually from 46.1 µM), without a hit: at the top dose activation, hits mostly activators; AID 624202, 2012; further: potency means the concentration at half of the fitted maximal effect; nearly all actives have a fitted effect of over 80% in size
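Luminescence from a BRCA1-driven firefly luciferase in MCF7 cells was the read-out, taken 15 min after substrate addition following 48 h compound exposure at 37 °C. Data were normalized to a 10 microM genistein control and DMSO vehicle.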
A549 tox – Nrf2 qHTS screen for inhibitors: counterscreen for cytotoxicity | A549 ARE-Fluc cells, CellTiter-Fluor viability, 18-24 h | Potency, µM (titrated, usually from 46 µM), for inactives: top-dose activity change, negative = cytotoxicity, usual class: inhibitors | 390,000 compounds, 0.16% hits | AID 504648, 2011; further: potency means the concentration at half of the fitted maximal effect; on the % scale 0 is the no-effect control and ±100 the full control effect
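A549 ARE_Fluc cells in 5% FBS OPTI-MEM were exposed to compounds in concentration-response for 18-24 h at 37 deg C. Viability was read by CellTiter-Fluor fluorescence (Ex 405/Em 525) after 30 min, before the luciferase read.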
IL2 activator – qHTS of IL-2 Activators; IL-2 activation reporter assay, cell-based qHTS; stimulated with anti-CD3/CD4/CD28 beads; in transgenic mouse T cells; activation, % (series mostly up to about 46 µM); 360,000 compounds, 0.065% hits; AID 652025, 2013; in the data active means activation above about 50%; inconclusive means mostly about 30% to 49%; further: 0% is about no effect
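EGFP and DsRed fluorescence is measured by plate cytometry in unstimulated transgenic mouse T cells exposed to compound for 60 minutes, then stimulated 18 hours at 37 degrees C with anti-CD3/anti-CD4 beads plus anti-CD28.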
p53 reactivator – qHTS assay for re-activators of p53 using a Luc reporter; H1299 p53-A138V BP100-luciferase reporter, luminescence, 24 h; Potency, µM (highest dose often 92.2 µM), for inactives: at the highest dose activity change, positive = activation, most hits filed as activators; 320,000 compounds, 0.063% hits; further: potency means the concentration at half of the fitted maximal effect; % of control where 0% means no effect; nearly all actives have a fitted effect of over 45% in size
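p53-null H1299 cells stably carrying temperature-sensitive p53-A138V and a BP100-luciferase reporter were pinned with compounds (4-point, 1:5 series) and held 24 hrs at 37 deg C. Luminescence was read 10 min after detection reagent.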
Active calls of the source: *. An excerpt weighted towards active compounds, which were near 3.2% of everything screened. Unless noted, the call rests on the fitted dose curve; in most records, active means well fitted curve in the direction sought with a large enough effect; inconclusive means small, poorly fitted or top-dose-only effect, or another doubt; inactive means no such curve, though single readings can be large; an effect the other way counts as inactive or inconclusive.

CCCN(CC(=O)Nc1ccc(Cl)cc1Cl)C(=O)/C=C/c1ccco1 was read as Nrf2 block 12%, Nrf2 activator 11µM*, BRCA1 expr up -9%, A549 tox -4%, IL2 activator 1 and p53 reactivator inconclusive.
Screening COc1cccc2oc3ccc(C#CC4(N)CCCCC4)cc3c(=O)c12 returned Nrf2 block 9%, Nrf2 activator 8%, BRCA1 expr up 7.9µM*, A549 tox 3% and IL2 activator 0.
Screening CCCC[C@@H]1CCCO[C@@](C(=O)NCc2ccc(S(C)(=O)=O)cc2)(C(F)(F)F)C1 returned Nrf2 block -15% and A549 tox -2%.
`COc1cc(C)c(NC(C)C(=O)c2c(C)[nH]c3ccccc23)cc1OC` (centres undefined) gave BRCA1 expr up 0%.
`CCOc1ccc(NS(=O)(=O)c2ccc(C(=O)N(C)Cc3cccc(OC)c3OC)cc2)cc1` gave Nrf2 block 15µM*, Nrf2 activator 3%, BRCA1 expr up -44%, A549 tox -7%, IL2 activator -4 and p53 reactivator -1%.
For O=C(N/N=C/C=C\c1ccco1)c1cccs1 the results were Nrf2 block inconclusive, Nrf2 activator inconclusive, BRCA1 expr up 7.1µM*, A549 tox 0%, IL2 activator 1 and p53 reactivator 13%.
Screening CC1CCN(C(=O)/C=C/c2ccc(C(C)(C)C)cc2)CC1 returned Nrf2 block 23%, Nrf2 activator 2%, BRCA1 expr up 52%, A549 tox 1%, IL2 activator -1 and p53 reactivator inconclusive.
Screening Cc1cccc(-c2nc(N)nc(N)n2)c1 returned Nrf2 block inconclusive, Nrf2 activator 0%, BRCA1 expr up inconclusive, A549 tox 1%, IL2 activator 1 and p53 reactivator 14%.
`Cc1cc2c(s1)c1cnn(Cc3ccc(Cl)c(F)c3)c(=O)c1n2C` gave Nrf2 block -6% and A549 tox 0%.
Screening CCOc1ccccc1NC(=O)C(=O)/C=C(\O)c1cc(OC)ccc1OC returned Nrf2 block -22%, Nrf2 activator 5%, BRCA1 expr up -31%, A549 tox -1%, IL2 activator -2 and p53 reactivator 0%.
CCc1cc2c(=O)n(Cc3ccco3)c(SCC(=O)N3CCCc4ccccc43)nc2s1 was read as Nrf2 block 26µM*, Nrf2 activator 6%, BRCA1 expr up -30%, A549 tox -28%, IL2 activator -2 and p53 reactivator -2%.
For Cc1ccc(C(=O)/C=C/c2c[nH]c3ccccc23)cc1 the results were Nrf2 block inconclusive, Nrf2 activator inconclusive, BRCA1 expr up inconclusive, A549 tox -6%, IL2 activator -1 and p53 reactivator 25%.
For COc1ccc(C2C3C=CCC(c4cccc(-c5ccc(C)cc5)c4)C3C(=O)N2Cc2ccccc2)cc1Cl (centres undefined) the results were Nrf2 block -4%, Nrf2 activator -1%, BRCA1 expr up -45%, A549 tox -3%, IL2 activator 0 and p53 reactivator 5%.
For O=C(CN1CC(=O)Oc2ccccc21)OCC(=O)c1cccc(Br)c1 the results were Nrf2 block -3%, Nrf2 activator 13µM*, BRCA1 expr up -25%, A549 tox -7%, IL2 activator 0 and p53 reactivator inconclusive.
Screening c1ccc(CCNc2nc(-c3cccnc3)cs2)cc1 returned Nrf2 block inconclusive, Nrf2 activator 3%, BRCA1 expr up 8.9µM*, A549 tox inconclusive, IL2 activator 3 and p53 reactivator inconclusive.
`CC(C)c1ccc(Nc2ncnc3c2nc2n3CCCC2)cc1` gave Nrf2 block -8%, Nrf2 activator 0% and A549 tox -2%.
For O=C(/C=C1\NC2(CCCC2)Cc2ccccc21)C(=O)N/N=C/c1ccccc1O the results were Nrf2 block 15µM*, Nrf2 activator 0%, BRCA1 expr up -90%, A549 tox inconclusive, IL2 activator 0 and p53 reactivator inconclusive.
`CCC(C(=O)Nc1cc(F)ccc1F)n1nc(C)c2c(C)n(-c3ccc(C)cc3)nc2c1=O` (centres undefined) gave Nrf2 block 23µM*, Nrf2 activator 0%, BRCA1 expr up -49%, A549 tox inconclusive, IL2 activator -5 and p53 reactivator 1%.
COc1ccc(C/C(N)=N/OC(=O)C(c2ccccc2)c2ccccc2)cc1OC was read as Nrf2 block 23µM*, Nrf2 activator 11%, BRCA1 expr up -30%, A549 tox -7%, IL2 activator -2 and p53 reactivator -1%.
Screening C=CCOc1ccc(CNc2ccc(NC(=O)CCC)cc2)cc1OCC returned Nrf2 block -15%, Nrf2 activator 0%, BRCA1 expr up -7%, A549 tox -10%, IL2 activator -2 and p53 reactivator -3%.
COc1ccc(-c2cc(C)no2)cc1S(=O)(=O)N1CCN(c2ccc(C(C)=O)cc2)CC1 was read as Nrf2 block 13µM*, Nrf2 activator 0% and A549 tox -1%.
For COc1ccc2c(c1)c(CC(=O)Nc1ccccc1OC)c(C)n2C(=O)c1ccc(Cl)cc1 the results were Nrf2 block -22%, Nrf2 activator 3%, BRCA1 expr up -54%, A549 tox -1%, IL2 activator -3 and p53 reactivator -10%.
`O=C(NCc1cccc(F)c1)C1CCCN(C(=O)N2CCOc3ccccc32)C1` (centres undefined) gave Nrf2 block 2%, Nrf2 activator 0% and A549 tox 2%.
Screening O=C(CNC(=O)C1CCCCCC1)OC(C(=O)Nc1cc(C(F)(F)F)ccc1Cl)c1ccccc1 (centres undefined) returned Nrf2 block 1% and A549 tox 2%.
COc1cc(NC(=O)CSc2cc(=O)n(C)c3ccccc23)cc(OC)c1OC was read as Nrf2 block 21µM*, Nrf2 activator -1% and A549 tox -11%.
For Cc1cccc(NC(=O)CCCn2nc(C)c3c(C)n(-c4ccccc4)nc3c2=O)c1C the results were Nrf2 block -9%, Nrf2 activator 0% and A549 tox 0%.
Screening COc1ccc(-c2c(C3C4C=CCC(C)C4C(=O)N3Cc3ccccc3)ccc3ccccc23)cc1OC (centres undefined) returned Nrf2 block 21µM* and A549 tox -15%.
`COc1ccc(CC(=O)O/N=C(\N)c2ccncc2)cc1OC` gave Nrf2 activator 4%, BRCA1 expr up 1% and IL2 activator -1.
